Bcl-xL primary = inhibitors of human Bcl-xL, primary screen, biochemical, fluorescence polarization, HTS; Bcl-2-like protein 1 (Homo sapiens), Q07817; GST-Bcl-xL / FITC-Bim BH3 peptide fluorescence polarization; inhibition, % at 10.9 µM; AID 2129, 2009; 320,000 tested, 0.7% active;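 active = inhibition above the mean of all tested compounds plus 3 SD, cutoff set per campaign, cut at about 30% in these data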;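 note: inhibitors lower millipolarization by displacing the labeled peptide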
GLD-1 RNA inh = GLD-1/TGE RNA complex disruptors, primary screen, biochemical, fluorescence polarization. inhibition, % at 5.96 µM. purified GLD-1 + fluorescein TGE RNA. 320,000 tested, 0.44% active. AID 2280, 2010;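 active = percent inhibition above a per-plate cutoff, the plate mean of test compounds plus 3 SD, cut at about 30% in these data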
Target sequence (Q17339 whole entry, looked up): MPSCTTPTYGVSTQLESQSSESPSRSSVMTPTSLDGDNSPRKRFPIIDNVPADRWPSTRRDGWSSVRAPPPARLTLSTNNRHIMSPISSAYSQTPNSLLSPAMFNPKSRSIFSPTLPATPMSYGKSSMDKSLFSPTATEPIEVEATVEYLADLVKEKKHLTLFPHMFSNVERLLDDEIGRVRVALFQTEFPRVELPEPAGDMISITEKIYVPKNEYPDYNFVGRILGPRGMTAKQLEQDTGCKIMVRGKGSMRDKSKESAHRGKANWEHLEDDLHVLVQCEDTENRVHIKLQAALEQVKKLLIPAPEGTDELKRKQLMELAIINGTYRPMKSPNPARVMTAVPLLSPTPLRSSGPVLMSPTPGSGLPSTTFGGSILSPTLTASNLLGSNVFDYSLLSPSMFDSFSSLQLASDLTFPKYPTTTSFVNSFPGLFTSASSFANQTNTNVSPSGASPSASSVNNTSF
E coli Lon inh = inhibitors of E. coli Lon protease, primary screen, biochemical, fluorescence polarization | P0A9M0 | purified E. coli Lon protease | inhibition, % at 7.94 µM | 360,000 tested, 0.42% active | AID 602123, 2011; in the data active = inhibition above about 13%, passing the limit was not always enough
cardiac RTF act = cardiac RTF calcium sensitivity activators, primary screen, biochemical, IANBD-TnC fluorescence, EC20 calcium | Troponin I, cardiac muscle (Homo sapiens) + Troponin T, cardiac muscle (Homo sapiens) + … | AID 493008, 2010 | 340,000 tested, 0.24% active | activation, % at 7.2 µM | IANBD-labeled TnC RTF fluorescence at EC20 calcium; 0% EC20 calcium, 100% full calcium;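 active = activation above the mean over all tested compounds plus 3 SD, cut at about 30% in these data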;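 note: rise in fluorescence read as greater calcium sensitivity of cardiac thin filaments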
RTF Ca sens inh = cardiac RTF calcium sensitivity inhibitors, primary screen, biochemical, IANBD-TnC fluorescence, EC70 calcium; Troponin I, cardiac muscle (Homo sapiens) + Troponin T, cardiac muscle (Homo sapiens) + …; IANBD-labeled cardiac RTF, Ca2+ fluorescence; 340,000 tested, 0.12% active; AID 493244, 2011; inhibition, % at 7.15 µM;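 active = inhibition above the mean inhibition of all tested compounds plus 3 SD, cut at about 17% in these data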;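 note: assay run at fixed EC70 calcium of 1.6 mM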
GLD-1 TGE cf = GLD-1/TGE RNA binding inhibitors, retest, confirmation, biochemical, fluorescence polarization, triplicate. shares compounds with GLD-1 RNA inh. inhibition, % at 5.96 µM. AID 2459, 2010. 550 tested, 10% active. GLD-1/FL-TGE RNA fluorescence polarization;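 active = average inhibition across triplicates above the hit cutoff set in the primary screen, cut at about 32% in these data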
Numbers stand for hits. Hits are enriched below; roughly 1.2% of the tested compounds scored in any of these assays.

O=C(CS(=O)(=O)c1cn(Cc2ccc(Cl)cc2)c2ccccc12)N1CCCC1 was read as Bcl-xL primary inactive, GLD-1 RNA inh inactive, E coli Lon inh inactive, cardiac RTF act inactive and RTF Ca sens inh inactive.
`Nc1cccc(C(=O)OCC(=O)Nc2cccc3c2C(=O)c2ccccc2C3=O)c1` gave Bcl-xL primary 97.7, GLD-1 RNA inh 47.0, E coli Lon inh inactive, cardiac RTF act inactive, RTF Ca sens inh inactive and GLD-1 TGE cf 67.2.
For COC(=O)c1c(C)oc(C)c1S(=O)(=O)NCc1ccco1 the results were Bcl-xL primary inactive, GLD-1 RNA inh inactive, E coli Lon inh inactive, cardiac RTF act inactive and RTF Ca sens inh inactive.
C=CCOc1ccc(/C=C2\SC(=Nc3cccnc3)NC2=O)cc1 was read as Bcl-xL primary 64, GLD-1 RNA inh inactive, E coli Lon inh inactive, cardiac RTF act inactive and RTF Ca sens inh inactive.
Screening Cc1ccc(S(=O)(=O)N2CCCN(C)c3nc4ccccc4nc32)cc1 returned Bcl-xL primary 37.9, GLD-1 RNA inh inactive, E coli Lon inh inactive, cardiac RTF act inactive and RTF Ca sens inh inactive.
`Cc1ccc(NC(=O)CSc2ccc(-c3ccc4c(c3)OCO4)nn2)cc1F` gave Bcl-xL primary inactive, GLD-1 RNA inh inactive, E coli Lon inh inactive, cardiac RTF act inactive and RTF Ca sens inh inactive.
Nc1cnnc(N/N=C\c2ccccc2)c1Cl was read as Bcl-xL primary inactive, GLD-1 RNA inh inactive, E coli Lon inh inactive, cardiac RTF act inactive and RTF Ca sens inh inactive.
Screening O=C(O)Cn1c2c(c3ccccc31)CCCC2 returned Bcl-xL primary 39, GLD-1 RNA inh 33, E coli Lon inh inactive, cardiac RTF act inactive, RTF Ca sens inh inactive and GLD-1 TGE cf inactive.
`O=C(CCCOC(=O)c1ccc(O)cc1O)c1ccccc1` gave Bcl-xL primary inactive, GLD-1 RNA inh inactive, E coli Lon inh inactive, cardiac RTF act inactive and RTF Ca sens inh inactive.
Screening CCOC(=O)CC1=C(C(=O)OCC)C(c2ccc(OC)cc2OC)C(C#N)=C(N)O1 (stereo not given) returned Bcl-xL primary 39.4, GLD-1 RNA inh 34.7, E coli Lon inh inactive, cardiac RTF act inactive, RTF Ca sens inh inactive and GLD-1 TGE cf inactive.
Screening O=C(c1nc2ccc(Cl)cn2c1CN1CCC(CO)CC1)N1CCc2ccccc2C1 returned Bcl-xL primary inactive, GLD-1 RNA inh inactive, E coli Lon inh inactive, cardiac RTF act inactive and RTF Ca sens inh inactive.
For CCN1C(=O)c2cccc3c(S(=O)(=O)Nc4ccccn4)ccc1c23 the results were Bcl-xL primary inactive, GLD-1 RNA inh inactive, E coli Lon inh inactive, cardiac RTF act inactive and RTF Ca sens inh inactive.
CC1=Nn2c(nnc2-c2cc(-c3ccccc3)n[nH]2)SC1 was read as Bcl-xL primary inactive, GLD-1 RNA inh inactive, E coli Lon inh inactive, cardiac RTF act inactive and RTF Ca sens inh inactive.
For CCCn1c(N)c(C(=O)NS(=O)(=O)c2ccc(C)cc2)c(=O)n(C)c1=O the results were Bcl-xL primary inactive, GLD-1 RNA inh inactive, E coli Lon inh inactive, cardiac RTF act inactive and RTF Ca sens inh inactive.
Screening Cc1ccc(C(=O)N2CCn3c(C)ccc3C2C)cc1 (stereo not given) returned Bcl-xL primary 43, GLD-1 RNA inh inactive, E coli Lon inh inactive, cardiac RTF act inactive and RTF Ca sens inh inactive.
CC(=O)NC1C(c2nc3ccccc3s2)=C(c2ccccc2)C(=O)N1c1ccc(C)cc1 (stereo not given) was read as Bcl-xL primary inactive, GLD-1 RNA inh inactive, E coli Lon inh inactive, cardiac RTF act inactive and RTF Ca sens inh inactive.
N=c1c(C(=O)NC2CCCC2)cc2c(=O)n3ccccc3nc2n1C1CCCC1 was read as Bcl-xL primary inactive, GLD-1 RNA inh inactive, E coli Lon inh inactive, cardiac RTF act inactive and RTF Ca sens inh inactive.
